GDH-TPI counter = GDH-TPI coupling enzyme inhibitors, primary screen, artefact control for M. tuberculosis FBA inhibitor project, biochemical, absorbance, full deck; GDH-TPI coupled enzyme counterscreen, NADH absorbance; inhibition, % at 4.8 µM; 1.2% of 360,000 active; AID 588335, 2011; in the data active means inhibition above about 30%
BoNT A protease = BoNT/A light chain protease inhibitors, primary screen, biochemical, flow cytometry, MLPCN library | multiplex microsphere protease substrate cleavage | 0.17% of 360,000 active | inhibition, % at 10 µM | Botulinum neurotoxin type A light chain protease (Clostridium botulinum A str. ATCC 3502)
Bead autofluor = counter-screen for toxin protease inhibitors: compound fluorescence; AID 624483; 3.1% of 360,000 active; compound autofluorescence counterscreen, microsphere flow cytometry; stronger effect = higher value; fluorescence intensity (test concentration not listed); in the data active means fluorescence intensity above about 16000; inconclusive means no clear call, values can overlap the other calls
FBA Mtb inh = Mtb FBA enzyme inhibitors, primary screen, biochemical, fluorescence, strain H37Rv; Fructose-bisphosphate aldolase (Mycobacterium tuberculosis (strain ATCC 25618 / H37Rv)), …; purified M. tuberculosis FBA, fluorescence read-out; inhibition, % at 1 µM; 2.3% of 360,000 active; in the data active means inhibition above about 27%
Target sequence (P9WQA3 whole entry, looked up): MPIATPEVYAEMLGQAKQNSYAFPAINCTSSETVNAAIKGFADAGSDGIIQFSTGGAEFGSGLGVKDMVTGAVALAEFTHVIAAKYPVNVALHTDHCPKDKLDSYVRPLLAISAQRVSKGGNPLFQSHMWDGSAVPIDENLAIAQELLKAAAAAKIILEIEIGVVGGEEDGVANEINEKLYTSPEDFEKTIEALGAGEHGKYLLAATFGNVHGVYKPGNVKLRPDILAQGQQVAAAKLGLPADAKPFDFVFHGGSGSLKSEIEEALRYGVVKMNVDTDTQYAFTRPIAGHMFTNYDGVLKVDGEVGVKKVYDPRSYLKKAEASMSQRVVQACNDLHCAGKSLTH
Anthrax LF inh2 = Bacillus anthracis LF protease inhibitors, primary screen, biochemical, multiplex microsphere, MLPCN library | Lethal factor (Bacillus anthracis), P15917 | multiplex microsphere protease cleavage assay | inhibition, % at 10 µM | 0.12% of 360,000 active | AID 588501, 2011
BoNT-F LC inh = BoNT/F light chain protease inhibitors, primary screen, biochemical, flow cytometry, MLPCN library | 0.22% of 360,000 active | Multiplex microsphere protease cleavage assay | inhibition, % at 10 µM; in the data active means inhibition above about 35%, passing the limit was not always enough; inconclusive means no clear call, values can overlap the other calls
Hits are given with their value; – = inactive; ? = inconclusive; + = active, no number. An excerpt weighted towards active compounds, which were near 6.6% of everything screened. Unless noted, no stated cut-off is given here; in the data, active means inhibition above about 30%; inconclusive means no clear call, values can overlap the other calls; inactive means below that.

SMILES	GDH-TPI counter	BoNT A protease	Bead autofluor	FBA Mtb inh	Anthrax LF inh2	BoNT-F LC inh
Cc1cc(C(=O)COc2cccc(-n3cnnn3)c2)c(C)n1-c1ccccc1	–	–	16603	–	–	–
COc1cccc(C(=O)COc2ccc3ccc(=O)oc3c2)c1	–	–	–	–	–	–
O=C(C1CC(=O)N(c2ccccc2)C1)N1CCN(C2=NS(=O)(=O)c3ccccc32)CC1 (stereo unspecified)	–	–	23523	–	–	–
CN1CC2(C(=O)c3ccccc3)CN(C)CC(C(=O)c3ccccc3)(C1)C2	–	?	20389	–	–	–
Brc1ccc(CNc2cc3c(cc2Br)OCCO3)cc1	–	–	–	–	–	–
Cc1ccc(C(=O)Nc2ccccc2Oc2ccccc2)cc1[N+](=O)[O-]	–	–	–	–	–	–
CCOC(=O)C1CCCN(C(=O)CN2C(=O)c3ccccc3C2=O)C1 (stereo unspecified)	–	?	20127	–	–	–
Cc1cccn2c(=O)c3cc(C(=O)NCc4ccco4)c(=N)n(CCOCCO)c3nc12	–	–	–	+	–	–
Cc1cc(N2CCOCC2)cc(C)[n+]1[O-]	–	–	16435	–	–	–
Cc1cc(C)n2c(SCC(O)=C(C#N)c3nc4ccccc4[nH]3)nnc2n1	–	–	–	–	–	–
Cc1cc(C)nc(N2CCCC(C(=O)Nc3nnc(C(C)(C)C)s3)C2)n1 (stereo unspecified)	–	–	–	–	–	–
Cc1cc(C(F)(F)F)c2c(n1)sc1c(O)cc(=O)[nH]c12	–	–	–	–	–	–
COc1ccc(C=NNc2nc3c([nH]2)c(=O)n(C)c(=O)n3C)cc1	34.4	–	–	–	–	–
CC1CCC2(CC1)NC(=O)N(CC(=O)N1CCN(S(=O)(=O)c3ccccc3)CC1)C2=O (stereo unspecified)	–	–	–	–	–	–
Cc1cc(S(=O)(=O)c2ccc(Cl)cc2)nc(S(=O)(=O)c2ccc(Cl)cc2)c1C#N	–	–	–	–	–	–
CC(C(=O)O)n1c2ccccc2c2cnn(C)c(=O)c21 (stereo unspecified)	–	–	–	–	–	–
Cc1cc(C)c2nc(-c3ccccn3)cc(C(=O)Nc3cc(C)on3)c2c1	–	–	–	–	–	–
O=C(NCc1ccccc1)C1CC2CCCC(C1)C2=O (stereo unspecified)	–	?	17138	–	–	–
Cc1cccn2c(=O)c3cc(C#N)c(=N)n(Cc4cccnc4)c3nc12	–	–	–	–	–	–
Cc1cc(/C=N/NC(=O)c2cccs2)c(C)n1-c1cnccn1	–	–	–	–	–	47
COc1cccc(CN(C)Cc2cc(=O)oc3cc(O)c(Cl)cc23)c1	–	–	–	164.3	–	–
Cc1cccc2cc(CN(Cc3cccs3)Cc3nnnn3Cc3ccccc3)c(=O)[nH]c12	–	–	–	–	–	–
COc1cccc(C(C)NC(=O)c2ccncc2)c1 (stereo unspecified)	–	–	–	–	–	–
Cc1ccc(Cn2nnc3c(=O)[nH]c(C4CCN(C(=O)c5cccs5)CC4)nc32)cc1	–	–	23099	–	–	–
O=C(O)c1cc2c(s1)-c1ccccc1OC2	–	–	–	+	–	–
SMILES	GDH-TPI counter	BoNT A protease	Bead autofluor	FBA Mtb inh	Anthrax LF inh2	BoNT-F LC inh
COC(=O)Nc1nnc(/C=C/c2ccccc2)s1	–	–	–	+	–	–
O=C(Nc1ccon1)c1cccc(S(=O)(=O)N2CCCCCC2)c1	–	–	–	–	–	–
COCCCn1c(SCC(=O)NC2CCCC2)nnc1-c1ccco1	–	–	20908	–	–	–
CN(c1ccccc1)c1ccc(/C=C/[N+](=O)[O-])cc1	–	69.8	–	–	–	–
Cc1cc(OCc2nn[nH]n2)c2c(C)c(CC(=O)O)c(=O)oc2c1	–	–	–	+	–	–
CCCn1nc(NC(=O)CC(C)C)c2cc3ccccc3nc21	–	–	22379	–	–	–
O=C(Cc1ccc(-n2c(=S)[nH]c3ccccc3c2=O)cc1)N1CCC(N2CCCCC2)CC1	–	–	23979	–	–	–

Bioassay records (PubChem BioAssay)
